10 compounds from ChEMBL document CHEMBL1157539, “Thousands of chemical starting points for antimalarial lead identification” (Nature, 2010) can be followed below.

Common to all, as to type: functional
Test [1] concerns Plasmodium falciparum. Kind of test: GSK_TCMDC: Inhibition of Plasmodium falciparum 3D7 in whole red blood cells, using parasite LDH activity as an index of growth. Test compounds present at 2uM.
The subject of test [2] is Plasmodium falciparum. Kind of test: GSK_TCMDC: Inhibition of Plasmodium falciparum Dd2 in whole red blood cells, using parasite LDH activity as an index of growth. Test compounds present at 2uM.
The next test has as its system HepG2. The experiment in a line: GSK_TCMDC: Percent inhibition of human HepG2 cell line. Test compounds present at 10uM.

What is called Inhibition is the change of the read-out against control, counted positive when it falls. The low end stands for little suppression, the high end for strong suppression. Regarding `Cc1cc(C(=O)Nc2ccc3c(c2)CCN3C2CCN(Cc3csc4ccccc34)C2)no1` (stereo not given), the Inhibition with Plasmodium falciparum [1] amounted to 96%; in the test on Plasmodium falciparum [2], 96%; with HepG2 it was 1%.
As to `CCn1ccc2c(N3CCCCS3(=O)=O)cc(C(=O)N[C@@H](Cc3ccccc3)[C@H](O)CNC3CCCCC3)cc21`, the Inhibition was 98% in the test with Plasmodium falciparum [1], 98% in the test with Plasmodium falciparum [2] and 1% in the test on HepG2.
On to `CC(C)(C)c1ccc(CNC(=O)c2cc(CNC3CCNC3)ccc2O)cc1` (stereo not given), for which the Inhibition in the test with Plasmodium falciparum [1] is 94%; in the test on Plasmodium falciparum [2], 1%; in the test on HepG2 it was 0%.
Take `CN(Cc1cccc(F)c1)C1CCN(c2cc(NC(=O)c3ccc(F)cc3)ccn2)CC1.O=C(O)C(F)(F)F`: the Inhibition was found to be 95% in the test with Plasmodium falciparum [1], 36% in the test with Plasmodium falciparum [2] and 0% in the test with HepG2.
Consider `O=C(Nc1cc(F)cc(-c2cccnc2)c1)c1ccc2c(=O)n(Cc3ccccc3)cnc2c1`, for which the Inhibition in the test on Plasmodium falciparum [1] is 98%; with Plasmodium falciparum [2], 11%; with HepG2, 7%.
Take `CCCCCN1CCCC1CNS(=O)(=O)c1ccc(C(=O)Nc2ccc(C(F)(F)F)cc2)cc1.O=C(O)C(F)(F)F` (stereo not given): the Inhibition is on record as 87% with Plasmodium falciparum [1], 0% in the test on Plasmodium falciparum [2] and 19% in the test on HepG2.
For `COc1ccc(CN2CCCN(Cc3cccc(NC(=O)c4ccc5ccccc5c4)c3)CC2)cc1.O=C(O)C(F)(F)F`, the results for the Inhibition in the test with Plasmodium falciparum [1], in the test with Plasmodium falciparum [2] and in the test on HepG2 were 93%, 11% and 27%, respectively.
On to `O=C(O)/C=C\C(=O)O.c1cc(CN2CCCCC2)cc(OCCCNc2ccnc3ccccc23)c1`, for which the Inhibition in the test with Plasmodium falciparum [1] was 100%; in the test on Plasmodium falciparum [2], 99%; in the test with HepG2 it was 48%.
Consider `COc1cc(C(F)(F)F)c2cc(CNCCCNc3nc4ccccc4[nH]3)[nH]c2c1`, for which the Inhibition is 100% in the test on Plasmodium falciparum [1], 0% in the test on Plasmodium falciparum [2] and 60% in the test with HepG2.
Consider `COc1ccc(-c2cccc(NC(=O)c3cccs3)c2)cc1CN1CCCN(C)CC1.O=C(O)C(F)(F)F`, for which the Inhibition with Plasmodium falciparum [1] amounted to 100%; in the test on Plasmodium falciparum [2], 30%; in the test with HepG2 it was 17%.
